Molecules are shown by their SMILES. Values without a mark were called inactive. For part of these data: Potency and affinity values are given separately. Active and inactive are the calls of the source. Unless noted, no rule for the calls is given here.

This note sets out measurements from PubChem BioAssay.

Experiment [1] in a line: antimalarial activity against Dd2 strain (AID 2302;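 active = growth inhibition above 50% at the single 2 µM test dose, taken to imply half-maximal potency below 2 µM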;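 also: 0% = DMSO untreated growth and 100% = chloroquine plus artemisinin killed control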). Particulars: P. falciparum Dd2 in RBCs, LDH growth readout, 72 h; at 2 µM; active compounds read high.
Experiment [2] is described as follows: HepG2 cytotoxicity, primary screen, cytotoxicity control for P. falciparum antimalarial project, cell-based, ATP luminescence (AID 2303;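 active = inhibition above 50%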;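 also: 0% = DMSO wells and 100% = digitonin-killed cells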). The settings on record: HepG2 viability, 24-48 h, at 10 µM, active compounds read high.
Experiment [3] has as its target L-lactate dehydrogenase (Plasmodium falciparum (isolate CDC / Honduras)) (UniProt Q27743). Description: PfLDH activity inhibition – cell lysate, 3D7 strain, counter-screen for P. falciparum growth inhibition project (AID 2304).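 Also: 0% = vehicle and 100% = reference inhibitor.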 Particulars: P. falciparum 3D7 crude extract, LDH APAD/NBT absorbance; at 2 µM; active compounds read high.
A short description of experiment [4]: inhibition of 3D7 malaria parasite growth – strain 3D7 (AID 2306).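 Also: 0% = DMSO wells and 100% = chloroquine plus artemisinin control wells.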 Particulars: P. falciparum 3D7 erythrocytic growth, LDH absorbance, 72 h; at 2 µM; active compounds read high.
Experiment [5] addresses Calcium-dependent protein kinase 1 (Plasmodium falciparum (isolate 3D7)) (UniProt P62344). Description: PfCDPK1 kinase inhibitors, biochemical, TCAMS library (AID 1159585; cut-off not given, nearly all actives have IC50 up to about 0.98 µM;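 also: inhibitors leave more ATP so luminescence rises with inhibition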). Particulars: recombinant PfCDPK1, Kinase-Glo ATP depletion luminescence.
For experiment [6], the target named is Plasmodium falciparum protein kinase 6 (PK6, PF3D7_1337100) (UniProt Q8IDW1). Briefly: PfPK6 kinase inhibitors, biochemical, TCAMS library (AID 1159586). Particulars: recombinant PfPK6, Kinase-Glo ATP depletion luminescence.
Experiment [7] has as its target Protein kinase 7 (PK7), Plasmodium falciparum 3D7 (PF3D7_0213400) (UniProt Q7YTF7). Description: inhibition of Plasmodium PK7 catalytic activity – biochemical, TCAMS antimalarial set, Kinase-Glo luminescence (AID 1159587). Particulars: recombinant PfPK7, Kinase-Glo ATP depletion luminescence.
The target in experiment [8] is Calcium-dependent protein kinase 4 (Plasmodium falciparum (isolate 3D7)) (UniProt Q8IBS5). Description: PfCDPK4 kinase inhibitors, biochemical, TCAMS library (AID 1159588; cut-off not given, nearly all actives have IC50 up to about 0.91 µM). The settings on record: recombinant PfCDPK4, Kinase-Glo ATP depletion luminescence.
Calcium-dependent protein kinase 4 (Plasmodium falciparum (isolate 3D7)), sequence (Q8IBS5 whole entry, looked up): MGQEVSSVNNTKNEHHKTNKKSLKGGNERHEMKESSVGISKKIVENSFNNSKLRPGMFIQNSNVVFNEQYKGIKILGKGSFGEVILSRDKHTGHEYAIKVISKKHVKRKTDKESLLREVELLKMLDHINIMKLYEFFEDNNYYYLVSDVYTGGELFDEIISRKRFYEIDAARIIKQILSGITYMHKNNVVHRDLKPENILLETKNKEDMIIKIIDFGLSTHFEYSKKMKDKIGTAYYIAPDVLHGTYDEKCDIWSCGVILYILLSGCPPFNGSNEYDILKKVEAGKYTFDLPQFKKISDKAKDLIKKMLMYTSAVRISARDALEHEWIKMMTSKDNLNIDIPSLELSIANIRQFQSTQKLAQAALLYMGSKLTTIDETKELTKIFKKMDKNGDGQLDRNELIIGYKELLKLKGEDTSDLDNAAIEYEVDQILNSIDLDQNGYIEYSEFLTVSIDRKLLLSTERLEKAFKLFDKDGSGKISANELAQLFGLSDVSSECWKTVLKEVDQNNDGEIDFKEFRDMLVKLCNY

Calcium-dependent protein kinase 1 (Plasmodium falciparum (isolate 3D7)), sequence (P62344 whole entry, looked up): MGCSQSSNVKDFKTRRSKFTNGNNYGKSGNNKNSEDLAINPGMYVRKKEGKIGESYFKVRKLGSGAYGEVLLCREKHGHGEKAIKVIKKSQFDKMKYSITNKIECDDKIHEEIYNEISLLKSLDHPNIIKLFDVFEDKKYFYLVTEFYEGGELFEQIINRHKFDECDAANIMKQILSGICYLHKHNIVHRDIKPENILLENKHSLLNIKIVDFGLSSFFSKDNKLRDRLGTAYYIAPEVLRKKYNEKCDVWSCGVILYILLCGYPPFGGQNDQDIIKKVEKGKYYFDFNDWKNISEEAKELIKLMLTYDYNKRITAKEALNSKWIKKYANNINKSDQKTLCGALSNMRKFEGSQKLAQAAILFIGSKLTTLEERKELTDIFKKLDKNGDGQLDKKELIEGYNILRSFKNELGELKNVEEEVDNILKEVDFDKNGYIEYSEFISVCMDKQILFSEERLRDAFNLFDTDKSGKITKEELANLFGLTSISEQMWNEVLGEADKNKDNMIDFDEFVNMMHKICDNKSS
L-lactate dehydrogenase (Plasmodium falciparum (isolate CDC / Honduras)), sequence (Q27743 whole entry, looked up): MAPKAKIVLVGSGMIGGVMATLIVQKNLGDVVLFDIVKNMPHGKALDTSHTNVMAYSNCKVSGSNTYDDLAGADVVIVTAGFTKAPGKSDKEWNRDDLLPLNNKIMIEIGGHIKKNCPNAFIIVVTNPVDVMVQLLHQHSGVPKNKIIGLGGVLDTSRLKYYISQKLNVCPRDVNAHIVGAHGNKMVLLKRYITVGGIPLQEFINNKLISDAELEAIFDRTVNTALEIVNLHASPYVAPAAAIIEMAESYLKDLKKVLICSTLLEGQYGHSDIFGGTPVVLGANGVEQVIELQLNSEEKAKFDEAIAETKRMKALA
Protein kinase 7 (PK7), Plasmodium falciparum 3D7 (PF3D7_0213400), sequence (Q7YTF7 1-343): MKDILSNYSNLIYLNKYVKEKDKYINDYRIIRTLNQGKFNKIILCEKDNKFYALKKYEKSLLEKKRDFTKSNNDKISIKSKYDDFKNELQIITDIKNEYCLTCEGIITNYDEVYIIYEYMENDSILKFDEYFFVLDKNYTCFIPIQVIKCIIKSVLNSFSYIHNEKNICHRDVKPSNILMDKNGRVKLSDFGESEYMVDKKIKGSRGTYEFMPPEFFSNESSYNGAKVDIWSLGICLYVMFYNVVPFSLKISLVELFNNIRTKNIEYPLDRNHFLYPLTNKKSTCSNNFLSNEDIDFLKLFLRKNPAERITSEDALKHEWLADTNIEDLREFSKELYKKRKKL
Plasmodium falciparum protein kinase 6 (PK6, PF3D7_1337100), sequence (Q8IDW1 1-305): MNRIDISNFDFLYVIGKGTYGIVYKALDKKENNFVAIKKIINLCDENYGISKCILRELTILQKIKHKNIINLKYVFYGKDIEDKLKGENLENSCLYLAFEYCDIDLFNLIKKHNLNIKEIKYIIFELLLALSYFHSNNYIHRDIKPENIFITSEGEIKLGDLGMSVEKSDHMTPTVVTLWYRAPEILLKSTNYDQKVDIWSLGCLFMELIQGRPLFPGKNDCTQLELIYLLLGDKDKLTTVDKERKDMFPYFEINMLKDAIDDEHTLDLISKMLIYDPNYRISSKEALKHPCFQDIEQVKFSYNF

With `CC(C)[C@@H]1c2ccc(O)cc2C[C@H]2C(=O)N(C3CCCCC3)C(=O)N21`, the values for the growth inhibition in experiment [1] and in experiment [4] were 88% (active) and 95% (active), respectively. The values for the inhibition in experiment [2] and in experiment [3] were 2% and 0%, respectively. Moreover, the result in experiment [5], in experiment [6], in experiment [7] and in experiment [8] was inactive.

Consider `COc1cc2nc(NCc3ccc(S(N)(=O)=O)cc3)nc(Nc3ccc(Oc4ccccc4)cc3)c2cc1OC`, for which the growth inhibition in experiment [1] was 100% (active); in experiment [4], 101% (active). Also, the figures for the inhibition in experiment [2] and in experiment [3] were 14% and -3%, respectively. Moreover, the outcome in experiment [5], in experiment [6], in experiment [7] and in experiment [8] was inactive.

As to `C=CCc1cc(Cc2cnc(N)nc2N)c2ccc(C)nc2c1OC`, the growth inhibition in experiment [1] is -1%; in experiment [4] it was 96% (active). Besides, the results for the inhibition in experiment [2] and in experiment [3] were 11% and -4%, respectively. Also, the outcome in experiment [5], in experiment [6], in experiment [7] and in experiment [8] was inactive.

As to `CN1CCN(c2ccnc3ccc(NC(=O)Nc4ccc(-c5ccccc5)cc4)cc23)CC1`, the results for the growth inhibition in experiment [1] and in experiment [4] were 41% and 99% (active), respectively. Moreover, the inhibition in experiment [2] is -10%; in experiment [3] it was -7%. Besides, the outcome in experiment [5], in experiment [6], in experiment [7] and in experiment [8] was inactive.

Regarding `O=S(=O)(NCCN1CCCC1)c1ccc(-c2ccc(CNC3Cc4ccccc4C3)cc2)s1`, the growth inhibition in experiment [1] was 97% (active); in experiment [4], 100% (active). Also, the inhibition was 47% in experiment [2] and -2% in experiment [3]. Besides, the result in experiment [5], in experiment [6], in experiment [7] and in experiment [8] was inactive.

For the molecule `Cc1ccc2nc(C)cc(NN=Cc3ccccc3Cl)c2c1`, the growth inhibition in experiment [1] is 62% (active); in experiment [4] it was 100% (active). The figures for the inhibition in experiment [2] and in experiment [3] were 6% and -2%, respectively. Besides, the result in experiment [5], in experiment [6], in experiment [7] and in experiment [8] was inactive.

Turning to `CCCCc1cc(NCc2ccncc2)nc(Nc2ccccc2)n1`, the growth inhibition is 4% in experiment [1] and 96% (active) in experiment [4]. Moreover, the inhibition is -5% in experiment [2] and -3% in experiment [3]. For the same molecule, the outcome in experiment [5], in experiment [6], in experiment [7] and in experiment [8] was inactive.

For the molecule `O=C(/C=C/c1ccc([N+](=O)[O-])cc1)N1CCC(NS(=O)(=O)c2ccc(Br)cc2)CC1`, the growth inhibition in experiment [1] is 5%; in experiment [4] it was 93% (active). Moreover, the inhibition was 0% in experiment [2] and -4% in experiment [3]. Further, the outcome in experiment [5], in experiment [6], in experiment [7] and in experiment [8] was inactive.

On to `O=S(=O)(Nc1ccc2nccc(N3CCNCC3)c2c1)c1ccc2c(Cl)cccc2c1`, for which the results for the growth inhibition in experiment [1] and in experiment [4] were 2% and 100% (active), respectively. Besides, the inhibition in experiment [2] was 11%; in experiment [3], -2%. The result in experiment [5], in experiment [6], in experiment [7] and in experiment [8] was inactive.

For the molecule `O=C(/C=C/c1ccc(Cl)c(Cl)c1)NCCCCCN1CCCN(C(=O)Nc2ccc(Cl)cc2)CC1`, the growth inhibition was -5% in experiment [1] and 100% (active) in experiment [4]. Further, the values for the inhibition in experiment [2] and in experiment [3] were 21% and -5%, respectively. The outcome in experiment [5], in experiment [6], in experiment [7] and in experiment [8] was inactive.

As for `CC1(C)N=C(N)N=C(N)N1OCCCCCOc1ccccc1`, the growth inhibition in experiment [1] is 97% (active); in experiment [4] it was 95% (active). For the same molecule, the values for the inhibition in experiment [2] and in experiment [3] were 61% (active) and 4%, respectively. In addition, the result in experiment [5], in experiment [6], in experiment [7] and in experiment [8] was inactive.

In the case of `COc1ccc(-c2nc(NC(=O)CSc3ccccc3)sc2C)cc1`, the growth inhibition was 31% in experiment [1] and 94% (active) in experiment [4]. In addition, the inhibition in experiment [2] is 6%; in experiment [3], 2%. The result in experiment [5], in experiment [6], in experiment [7] and in experiment [8] was inactive.

`CC(=O)Nc1ccc(OCCCCN(Cc2ccccc2C(F)(F)F)c2ccc(C#N)c(C(F)(F)F)c2)c(Cl)c1`: the figures for the growth inhibition in experiment [1] and in experiment [4] were 71% (active) and 98% (active), respectively. For the same molecule, the figures for the inhibition in experiment [2] and in experiment [3] were -1% and -3%, respectively. Besides, the result in experiment [5], in experiment [6], in experiment [7] and in experiment [8] was inactive.

As for `CN1CCN(CCCN(Cc2csc(-c3ccc(CNCc4ccccc4)cc3)n2)S(=O)(=O)c2cccc3cccnc23)CC1`, the growth inhibition in experiment [1] was 32%; in experiment [4], 89% (active). The inhibition in experiment [2] was 5%; in experiment [3], 1%. Besides, the outcome in experiment [5], in experiment [6], in experiment [7] and in experiment [8] was inactive.

Regarding `O=C(/C=C/c1ccc(Cl)c(Cl)c1)NCCCCCN1CCC(NC(=O)Nc2cccc(Cl)c2)CC1`, the results for the growth inhibition in experiment [1] and in experiment [4] were 13% and 102% (active), respectively. The inhibition in experiment [2] is 52% (active); in experiment [3], -1%. Moreover, the outcome in experiment [5], in experiment [6], in experiment [7] and in experiment [8] was inactive.

As to `Cc1cc2ncn(-c3ccnc(N4CCN(CCCN5CCCC5)CC4)n3)c2cc1C`, the growth inhibition is 49% in experiment [1] and 100% (active) in experiment [4]. For the same molecule, the inhibition was 24% in experiment [2] and -4% in experiment [3]. Besides, the outcome in experiment [5], in experiment [6], in experiment [7] and in experiment [8] was inactive.

`CCNc1cc(C(=O)N[C@@H](Cc2ccccc2Cl)[C@H](O)CNC2CCCCC2)cc(N2CCCCS2(=O)=O)c1`: the figures for the growth inhibition in experiment [1] and in experiment [4] were 97% (active) and 99% (active), respectively. Besides, the inhibition in experiment [2] is 6%; in experiment [3], 0%. For the same molecule, the result in experiment [5], in experiment [6], in experiment [7] and in experiment [8] was inactive.

Regarding `Clc1ccc(-c2csc3ncnc(Cl)c23)cc1`, the figures for the growth inhibition in experiment [1] and in experiment [4] were 95% (active) and 94% (active), respectively. Also, the inhibition was -3% in experiment [2] and -6% in experiment [3]. For the same molecule, the outcome in experiment [5], in experiment [6], in experiment [7] and in experiment [8] was inactive.

Turning to `NC(=NCCc1ccccc1Cl)c1ccc2ccccc2c1`, the growth inhibition in experiment [1] was 11%; in experiment [4] it was 88% (active). For the same molecule, the values for the inhibition in experiment [2] and in experiment [3] were 25% and -2%, respectively. Besides, the result in experiment [5], in experiment [6], in experiment [7] and in experiment [8] was inactive.

Consider `CCOc1ccccc1CNc1nccc(NCc2ccccc2OC)n1`, for which the growth inhibition in experiment [1] was 66% (active); in experiment [4] it was 87% (active). In addition, the inhibition in experiment [2] was 50% (active); in experiment [3] it was -2%. In addition, the outcome in experiment [5], in experiment [6], in experiment [7] and in experiment [8] was inactive.

Turning to `CC(=O)Nc1ccc(OCCN(Cc2ccccc2OC(F)(F)F)c2ccc(C(F)(F)F)c(C#N)c2)c(Cl)c1`, the growth inhibition in experiment [1] and in experiment [4] was 96% (active) in each case. Also, the figures for the inhibition in experiment [2] and in experiment [3] were 8% and 5%, respectively. Further, the outcome in experiment [5], in experiment [6], in experiment [7] and in experiment [8] was inactive.
